Measurements reported in PubChem BioAssay (NCI).
The panel holds about 83,000 compounds, 20% with a hit somewhere; the sample as a whole holds those more often.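 Cells were grown in 96-well plates and exposed to the test compound at a single concentration for 48 hours; results are reported as percent growth, with values below 10 considered active.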 Calls of active or inactive are those of the source.

Assays:
Experiment in all cases: NCI-60 one-dose screen, 48 h (100 = growth as untreated, 0 = no growth, -100 = all killed)
Settings in all cases: 10 µM unless noted
T-47D breast = system: T-47D breast
BT-549 breast = system: BT-549 breast
MDA-MB-435 melanoma = system: MDA-MB-435 melanoma
SW-620 colon = system: SW-620 colon
MCF7 breast = system: MCF7 breast
HCT-116 colon = system: HCT-116 colon
HCC-2998 colon = system: HCC-2998 colon
KM12 colon = system: KM12 colon

Measured: growth

COc1cc(/C=N\NC(=O)CN2CCN(c3cc4c(cc3F)c(=O)c(C(=O)N/N=C/c3ccc(O)c(OC)c3)cn4C3CC3)CC2)ccc1O
inactive: BT-549 breast 56% | MDA-MB-435 melanoma 55% | SW-620 colon 57.2% | MCF7 breast 12.5% | HCT-116 colon 53.6% | KM12 colon 20.5%
active: T-47D breast -1.62% | HCC-2998 colon 7.72%

CCN(CC)c1ccc(CNc2cc(C)nc3ccc(OC)cc23)cc1
inactive: T-47D breast 80% | BT-549 breast 79.6% | MCF7 breast 76.7% | HCT-116 colon 54.8% | KM12 colon 28.4%
active: MDA-MB-435 melanoma -16.5% | SW-620 colon -74.6% | HCC-2998 colon -92.6%

COc1ccc2nc3cc(Cl)ccc3c(N3CCN(c4ccnc(N5CCOCC5)n4)CC3)c2c1
inactive: BT-549 breast 93.1% | MDA-MB-435 melanoma 57% | HCC-2998 colon 12.9% | KM12 colon 53.2%
active: T-47D breast -37.9% | SW-620 colon 3.94% | MCF7 breast -82% | HCT-116 colon 1.63%

COC(=O)[C@H](C(C)C)n1c(=O)c2cc(OC)c(OC)cc2c2cnc3[nH]ccc3c21
inactive: T-47D breast 14.8% | BT-549 breast 21.2% | MDA-MB-435 melanoma 75.1% | SW-620 colon 61.8% | MCF7 breast 26.2% | HCT-116 colon 41.4% | HCC-2998 colon 62% | KM12 colon 18.4%

COc1ccc(C2c3ccc4ccccc4c3Oc3ncnc(N)c32)cc1 (stereo unspecified)
inactive: T-47D breast 60.1% | BT-549 breast 88.3% | SW-620 colon 76.8% | MCF7 breast 68.1% | HCT-116 colon 92.9% | HCC-2998 colon 104% | KM12 colon 72.4%
active: MDA-MB-435 melanoma 8.46%

COc1ccc(-c2cc(-c3cccnc3)nc3sc4c(=O)n(-c5ccc(C)cc5)nnc4c23)cc1OC
inactive: T-47D breast 99.3% | BT-549 breast 103% | MDA-MB-435 melanoma 99.3% | SW-620 colon 94.4% | MCF7 breast 99.7% | HCT-116 colon 95% | HCC-2998 colon 109% | KM12 colon 103%

O=C1/C(=C\c2cn(C(=O)c3ccc(Cl)cc3)c3ccccc23)c2ccccc2N1c1c(Cl)cccc1Cl
inactive: T-47D breast 92.5% | BT-549 breast 107% | MDA-MB-435 melanoma 116% | SW-620 colon 105% | MCF7 breast 95.7% | HCT-116 colon 94.1% | HCC-2998 colon 102% | KM12 colon 111%

CC(C)[C@@H]1CC[C@]2(C(=O)NCCCCN=C(N)N)CC[C@]3(C)[C@H](CC[C@@H]4[C@@]5(C)CCC(=O)C(C)(C)[C@@H]5CC[C@]43C)[C@@H]12
inactive: T-47D breast 37.4% | BT-549 breast 90.5% | MDA-MB-435 melanoma 56.2% | SW-620 colon 71.3% | MCF7 breast 33.5% | HCT-116 colon 72.9% | HCC-2998 colon 53.7% | KM12 colon 40.9%

CCC(c1ccccc1)C(CC)c1ccc(O)c(O)c1 (stereo unspecified)
inactive: T-47D breast 80.5% | BT-549 breast 110% | MDA-MB-435 melanoma 95% | SW-620 colon 97.3% | MCF7 breast 98.7% | HCT-116 colon 88.2% | HCC-2998 colon 97.5% | KM12 colon 90.9%

C=C1C(=O)O[C@H]2[C@H]1CC/C(Cn1cc(Cn3ccc4ccccc43)nn1)=C\CC[C@@]1(C)O[C@@H]21
inactive: BT-549 breast 58.7% | MDA-MB-435 melanoma 19.9% | HCC-2998 colon 69% | KM12 colon 66.5%
active: T-47D breast -17.9% | SW-620 colon -77.1% | MCF7 breast -73.9% | HCT-116 colon -89.5%

CN1CCN(Cc2ccc(NC(=O)c3[nH]ncc3Nc3ncnc4c3CCC4)cc2)CC1
active: BT-549 breast -7.15% | SW-620 colon 7.76% | HCT-116 colon 5.79% | KM12 colon 6.55%
inactive: T-47D breast 32.3% | MDA-MB-435 melanoma 29.6% | MCF7 breast 11.3% | HCC-2998 colon 13.1%

Cc1cc(N/N=C/c2nc(-c3ccc(Cl)cc3)oc2C)c2cc(Br)ccc2n1
inactive: T-47D breast 74.5% | BT-549 breast 94% | HCC-2998 colon 89.9% | KM12 colon 55.3%
active: MDA-MB-435 melanoma -38.8% | SW-620 colon -65.4% | MCF7 breast -77.8% | HCT-116 colon 4.35%

COCCCNc1nc(NC(=O)c2ccc(F)cc2C)cc(-c2cccnc2)n1
inactive: T-47D breast 89.4% | BT-549 breast 103% | MDA-MB-435 melanoma 103% | SW-620 colon 109% | MCF7 breast 103% | HCT-116 colon 101% | HCC-2998 colon 103% | KM12 colon 104%

CCOC(=O)C(Cc1cc(I)c(O)c(I)c1)NC(=O)c1ccccc1 (stereo unspecified)
inactive: T-47D breast 86.6% | BT-549 breast 101% | MDA-MB-435 melanoma 100% | SW-620 colon 94.4% | MCF7 breast 92.5% | HCT-116 colon 96.2% | HCC-2998 colon 119% | KM12 colon 102%

N=c1c2ccccc2nc2n1CCCCC2
inactive: T-47D breast 111% | BT-549 breast 117% | MDA-MB-435 melanoma 103% | SW-620 colon 110% | MCF7 breast 99.4% | HCT-116 colon 109% | HCC-2998 colon 106% | KM12 colon 112%

CCN(CC)CCC(=O)Nc1ccc(Cn2nnc3c2C(=O)c2nnn(Cc4ccc(NC(=O)CCN(CC)CC)cc4)c2C3=O)cc1
active: T-47D breast -58% | BT-549 breast -94.2% | MDA-MB-435 melanoma -80.1% | SW-620 colon -9.46% | MCF7 breast -60.2% | HCT-116 colon -87.9% | HCC-2998 colon -47.2% | KM12 colon -6.54%

C/C(=C(/c1ccc(O)cc1)c1ccc(OCCN(C)C)cc1)c1ccccc1
inactive: T-47D breast 42.6% | BT-549 breast 92.4% | MDA-MB-435 melanoma 77.2% | SW-620 colon 101% | MCF7 breast 32.6% | HCT-116 colon 68.4% | HCC-2998 colon 97.8% | KM12 colon 81.1%

COc1cccc(-n2cc(-c3nc(Nc4cc(C)[nH]n4)c4ccccc4n3)nn2)c1
inactive: T-47D breast 17.6% | BT-549 breast 49.3% | MDA-MB-435 melanoma 34% | SW-620 colon 66.5% | MCF7 breast 37.6% | HCT-116 colon 41.5% | HCC-2998 colon 44.5% | KM12 colon 23%

O=C(Nc1ccc(Oc2ccc(F)cc2)c(Cl)c1)c1cccnc1
inactive: T-47D breast 70.6% | BT-549 breast 92.5% | MDA-MB-435 melanoma 41.5% | SW-620 colon 92.7% | MCF7 breast 76.7% | HCT-116 colon 88.2% | HCC-2998 colon 91.2% | KM12 colon 76.4%

NS(=O)(=O)N(c1cc(C(F)(F)F)cc(C(F)(F)F)c1)C1CCN(Cc2ccc(F)cc2)CC1
active: HCC-2998 colon -50.4%
inactive: T-47D breast 37.2% | BT-549 breast 81% | MDA-MB-435 melanoma 70.1% | SW-620 colon 63.8% | MCF7 breast 49.6% | HCT-116 colon 38% | KM12 colon 40.2%

COc1cnc2c(c1)C(=O)c1c-2n(CCCN2CCCC2)c(=O)c2cc([N+](=O)[O-])ccc12
active: MDA-MB-435 melanoma 2.83% | SW-620 colon -19.3% | MCF7 breast 3.81% | HCT-116 colon -67.5% | KM12 colon -33.3%
inactive: T-47D breast 24.5% | BT-549 breast 18.2% | HCC-2998 colon 16.2%

C[C@@H]1CCC2=C(CCC[C@]2(C)C(=O)O)[C@@]1(C)CCc1ccoc1
inactive: T-47D breast 94.9% | BT-549 breast 117% | MDA-MB-435 melanoma 107% | SW-620 colon 98.8% | MCF7 breast 96.7% | HCT-116 colon 96% | HCC-2998 colon 87.6% | KM12 colon 97.7%

CN1CCN(c2ccc3nc(-c4ccc5nc(-c6ccc(OCCC(C)(C)C)cc6)[nH]c5c4)[nH]c3c2)CC1
inactive: T-47D breast 73.4% | BT-549 breast 72.4%
active: MDA-MB-435 melanoma -37.8% | SW-620 colon -82.6% | MCF7 breast -61.3% | HCT-116 colon -95% | HCC-2998 colon -64.6% | KM12 colon -60.6%

CSc1[nH]c2ncnc(N)c2c1C#N
inactive: T-47D breast 97.3% | BT-549 breast 85.9% | MDA-MB-435 melanoma 102% | SW-620 colon 128% | MCF7 breast 100% | HCT-116 colon 102% | HCC-2998 colon 108% | KM12 colon 122%

C/C(=C(/c1ccc(O)cc1)c1ccc(OCCN2CCCC2)cc1)c1ccccc1
inactive: T-47D breast 28.5% | BT-549 breast 64% | MDA-MB-435 melanoma 39.9% | SW-620 colon 67.8% | MCF7 breast 22.2% | HCT-116 colon 41.2% | HCC-2998 colon 66.3% | KM12 colon 51.6%

COc1ccc(-c2cn3c(-c4ccc(OC)cc4)cnc3c(Oc3ccc4c(C)cc(=O)oc4c3)n2)cc1
inactive: T-47D breast 45.3% | BT-549 breast 29.2% | MDA-MB-435 melanoma 37.2% | SW-620 colon 39% | MCF7 breast 44.2% | HCT-116 colon 33.9% | HCC-2998 colon 77.1% | KM12 colon 43%

COc1ccc(/C=C/C(=O)c2c(O)c(C)c(O)c3c2OC2=CC(O)=C(C(C)=O)C(=O)[C@]23C)cc1
active: T-47D breast -17.1% | BT-549 breast -19.9% | MDA-MB-435 melanoma -66.9% | SW-620 colon 6.73% | MCF7 breast -2.88% | HCT-116 colon -8.41% | HCC-2998 colon -30.2% | KM12 colon -4.07%

Cc1noc(C)c1-c1cc(O)cc(C(O)c2ccccc2)c1 (stereo unspecified)
inactive: T-47D breast 47.1% | BT-549 breast 64.7% | MDA-MB-435 melanoma 43.9% | SW-620 colon 72.1% | MCF7 breast 20.9% | HCT-116 colon 58.1% | HCC-2998 colon 62.2% | KM12 colon 53.1%

O=C1Nc2ccccc2C12CC(c1ccc(Cl)cc1)=NN2 (stereo unspecified)
inactive: T-47D breast 91.1% | BT-549 breast 98.5% | MDA-MB-435 melanoma 98.8% | SW-620 colon 106% | MCF7 breast 91.4% | HCT-116 colon 95.3% | HCC-2998 colon 108% | KM12 colon 110%

CC(=O)C1=C(O)C=C2Oc3c(C(=O)/C=C/c4c(Cl)cccc4Cl)c(O)c(C)c(O)c3[C@]2(C)C1=O
active: T-47D breast -20.2% | BT-549 breast -28.9% | MDA-MB-435 melanoma -11.6% | SW-620 colon 5.36% | MCF7 breast -11.2% | HCT-116 colon -26.8% | HCC-2998 colon -59.6% | KM12 colon -12.1%

COc1cc2c(cc1O)CCc1cc(O)cc(OC)c1-2
inactive: T-47D breast 98% | BT-549 breast 79.9% | MDA-MB-435 melanoma 96.2% | SW-620 colon 109% | MCF7 breast 97.8% | HCT-116 colon 93.7% | HCC-2998 colon 110% | KM12 colon 97.4%

O=C(Nc1ccc(Nc2cc(Nc3ccccc3)ncn2)cc1)Nc1cc(C(F)(F)F)ccc1F
inactive: T-47D breast 24.1% | BT-549 breast 85.3% | MDA-MB-435 melanoma 75.8% | SW-620 colon 120% | MCF7 breast 51.6% | HCT-116 colon 63.7% | HCC-2998 colon 93.7% | KM12 colon 23.3%
